# Experimental data from PubChem BioAssay (NCATS).
# Several values for one entry are separate records, joined by “and”; a condition that tells them apart may be missing. Equal entries are not always repeated. Records with an inconclusive call do not appear. Activity calls are given as the source filed them. Unless noted, the call rests on the fitted dose curve; in most records, active means well fitted curve in the direction sought with a large enough effect in the repeat runs; inconclusive means weak or mixed curves; inactive means no such curve, though single readings can be large; an effect the other way counts as inactive or inconclusive.
# Columns and labels:
# [1] = molecular target: Cytochrome P450 2D6 (Homo sapiens) (UniProt P10635); test: Cytochrome P450 family 2 subfamily D member 6 (CYP2D6) small molecule antagonists: luciferase biochemical (cell-free) qHTS assay (AID 1645840); further: nearly all actives have a fitted effect of over 55% in size
# Outline: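 P450-Glo luminescent screen: recombinant CYP2D6 enzyme–proluciferin substrate mix preincubated with compound 10 min at room temperature, then NADPH regeneration added for 1 h at room temperature. Detection reagent added for 20 min; luciferin light read as relative luminescence units.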
# [2] = molecular target: Cytochrome P450 2C9 (Homo sapiens) (UniProt P11712); test: Cytochrome P450 family 2 subfamily C member 9 (CYP2C9) small molecule antagonists: luciferase biochemical (cell-free) qHTS assay (AID 1645842); further: nearly all actives have a fitted effect of over 55% in size
# Outline: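 Luminescence, after 20 min with luciferin detection reagent, reflected CYP2C9 turnover during a 1 h NADPH-driven reaction at 37C. Enzyme-substrate mix contained 0.4% bovine serum albumin and was preincubated with compound 10 min at room temperature.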
# [3] = Primary qHTS for inhibitors of nuclear receptor binding SET domain protein 2 (NSD2) in an isogenic RCH-ACV NSD2 p.E1099K mutant (9B) (AID 1645876; active means well fitted curve in the direction sought with a large enough effect; an effect the other way counts as inactive or inconclusive; further: nearly all actives have a fitted effect of over 70% in size)
# [4] = Primary qHTS for inhibitors of nuclear receptor binding SET domain protein 2 (NSD2) in an RCH-ACV wild type WT cells (2C) (AID 1645877; active means well fitted curve in the direction sought with a large enough effect; an effect the other way counts as inactive or inconclusive; further: nearly all actives have a fitted effect of over 70% in size)
# Potency means the concentration at half of the fitted maximal effect.
# Cytochrome P450 2D6 (Homo sapiens), sequence (P10635 whole entry, looked up): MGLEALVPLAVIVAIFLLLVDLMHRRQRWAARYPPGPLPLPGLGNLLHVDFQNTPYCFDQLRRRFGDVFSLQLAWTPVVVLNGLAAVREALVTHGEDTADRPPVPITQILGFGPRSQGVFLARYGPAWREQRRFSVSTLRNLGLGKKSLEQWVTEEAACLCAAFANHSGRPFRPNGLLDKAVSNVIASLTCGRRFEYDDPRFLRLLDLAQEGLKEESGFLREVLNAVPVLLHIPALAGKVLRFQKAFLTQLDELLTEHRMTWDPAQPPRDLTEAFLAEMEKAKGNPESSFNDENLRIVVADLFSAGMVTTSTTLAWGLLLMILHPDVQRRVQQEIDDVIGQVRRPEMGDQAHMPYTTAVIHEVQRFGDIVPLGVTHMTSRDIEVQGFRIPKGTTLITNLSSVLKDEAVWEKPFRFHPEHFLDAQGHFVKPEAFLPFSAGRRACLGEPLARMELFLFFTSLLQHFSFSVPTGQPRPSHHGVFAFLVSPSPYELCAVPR
# Cytochrome P450 2C9 (Homo sapiens), sequence (P11712 whole entry, looked up): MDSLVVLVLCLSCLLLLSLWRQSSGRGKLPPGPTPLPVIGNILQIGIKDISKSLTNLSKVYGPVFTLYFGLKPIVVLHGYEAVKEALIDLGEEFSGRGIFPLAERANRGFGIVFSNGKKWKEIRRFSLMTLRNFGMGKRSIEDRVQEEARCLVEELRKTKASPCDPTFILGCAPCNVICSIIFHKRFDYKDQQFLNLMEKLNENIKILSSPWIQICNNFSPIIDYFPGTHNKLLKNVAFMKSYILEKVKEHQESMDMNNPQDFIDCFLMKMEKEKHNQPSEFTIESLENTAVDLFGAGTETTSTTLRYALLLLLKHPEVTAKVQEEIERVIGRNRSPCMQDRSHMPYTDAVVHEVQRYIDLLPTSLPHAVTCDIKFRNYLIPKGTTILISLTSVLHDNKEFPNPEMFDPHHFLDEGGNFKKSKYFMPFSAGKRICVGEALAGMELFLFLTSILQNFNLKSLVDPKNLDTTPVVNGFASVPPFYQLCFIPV
Compound,Potency [1],Potency [2],Potency [3],Potency [4]
CCCc1cc(C)n(C)c(=O)c1CN(C)C(=O)c1cc(-c2ccc(N3CCN(C(C)C)CC3)nc2)cc2c1cnn2C(C)C,inactive,0.601 µM (active),inactive,
N#Cc1cc(-c2ccnc(Nc3ccc(N4CCOCC4)cc3)n2)ccc1OC1CCOCC1,inactive,2.13 µM (active),1.45 µM (active),
COc1ccc(-c2csc(NC(=O)[C@H]3CCCCN3S(=O)(=O)c3ccc(C)cc3)n2)cc1,inactive,2.13 µM (active),18.3 µM (active),
Cn1nc(-c2ccc(C(F)(F)F)cc2)nc2c(=O)n(C)c(=O)nc1-2,0.239 µM (active),inactive,2.58 µM (active),2.3 µM (active)
CC(C)(C)c1ccc(C(=O)Nc2cn3cc(-n4ccnc4)ccc3n2)cc1,inactive,7.56 µM (active),inactive,
O=C(NCc1cccs1)c1cc2nc(-c3ccco3)cc(C(F)(F)Cl)n2n1,7.56 µM (active),0.301 µM (active),inactive,inactive
Cc1cc(N2CCN(C(=O)Oc3ccc(-c4ccccc4)cn3)CC2)c2ccccc2n1,15.1 µM (active),26.8 µM (active),12.9 µM (active),12.9 µM (active)
Nc1nccc(-c2c(-c3ccc(F)cc3)ncn2C2CCCCC2)n1,15.1 µM (active),16.9 µM (active),9.16 µM (active) and 11.8 µM (active),
Cc1ccc(NC(=O)C(C)C)cc1C1CCN(Cc2ccc(Oc3ccc(F)c(F)c3)cc2)CC1,5.35 µM (active),9.52 µM (active),12.9 µM (active),9.16 µM (active)
